This is a sample that favours compounds with a hit; in the whole collection about 5.3% have one here.
IMPase Li cell = qHTS Assay for Identifying the Cell-Membrane Permeable IMPase Inhibitors: Potentiation with Lithium. CHO-M1 cells, IP1 TR-FRET (IP-One), carbachol + lithium. Potency, µM (top dose mostly 59.4 µM), hits mostly inhibitors. hit rate 0.35% among 210,000. AID 1457, 2008;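 further: IP1 builds up when IMPase is blocked and the TR-FRET signal falls; nearly all actives have a fitted effect of over 50% in size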
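IP1 accumulation measured by competitive TR-FRET in lysed CHO-M1 cells after 30 min compound exposure at 37C, with a small lithium addition to potentiate weak responses. Hill-equation AC50 from ratio and donor-channel data.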
HPGD inh = qHTS Assay for Inhibitors of HPGD (15-Hydroxyprostaglandin Dehydrogenase); Potency, µM, hits mostly inhibitors; 15-hydroxyprostaglandin dehydrogenase [NAD(+)] (Homo sapiens), P15428; hit rate 4.3% among 150,000; purified HPGD, NADH fluorescence kinetic, PGE2 substrate; AID 894, 2007; active means well fitted inhibition curve with a large enough effect, not every such curve was filed as active; inconclusive means small, poorly fitted or top-dose-only effect, or another doubt; inactive means no such curve, though single readings can be large or run the other way
Target sequence (P15428 whole entry, looked up): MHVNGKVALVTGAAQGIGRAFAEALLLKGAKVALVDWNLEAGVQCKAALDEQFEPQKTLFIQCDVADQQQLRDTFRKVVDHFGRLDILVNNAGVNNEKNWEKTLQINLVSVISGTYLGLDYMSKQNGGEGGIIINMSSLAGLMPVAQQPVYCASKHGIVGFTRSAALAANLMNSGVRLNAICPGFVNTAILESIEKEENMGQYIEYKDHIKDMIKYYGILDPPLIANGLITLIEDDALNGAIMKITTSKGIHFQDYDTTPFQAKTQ
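20 nM HPGD preincubated 15 min at room temperature with compound in 50 mM Tris-HCl pH 8, 0.01% Tween 20. Started with 1 mM NAD+ and 30 uM prostaglandin E2; NADH fluorescence (360/450 nm) read 5 times over 30-s intervals, last minus first.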
ALOX12 inhib = qHTS Assay for Inhibitors of 12-hLO (12-human lipoxygenase). hit rate 0.12% among 150,000. AID 1452, 2008. Potency, µM (doses to about 57.1 µM), actives largely listed as inhibitors. purified 12-hLO, xylenol orange hydroperoxide absorbance. Polyunsaturated fatty acid lipoxygenase ALOX12 (Homo sapiens), P18054; further: nearly all actives have a fitted effect of over 55% in size
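Hydroperoxide formation by human 12-lipoxygenase from 40 uM arachidonic acid was followed colorimetrically via ferric-xylenol orange complex, using the 573/405 nm absorbance ratio. Enzyme concentration was 150 nM, with 30 min reaction at room temperature.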
IMPase cell inh = qHTS Assay for Identifying the Cell-Membrane Permeable IMPase Inhibitors | Inositol monophosphatase 1 (Rattus norvegicus), P97697 | CHO-M1 cells, IP1 accumulation, HTRF TR-FRET ratio | inhibition (IP1 accumulation), % at 46.1 µM | 120,000 tested, under 10 active; active means well fitted curve in the direction sought with a large enough effect in the signal ratio, not every such curve was filed as active; inconclusive means small, poorly fitted or top-dose-only effect, or a change in a side signal; inactive means no such curve, though single readings can be large or run the other way; the % refers to the signal ratio;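 further: cells stimulated with carbachol in lithium chloride buffer; higher means more IMPase inhibition seen as more IP1 and lower FRET ratio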
Target sequence (P97697 whole entry, looked up): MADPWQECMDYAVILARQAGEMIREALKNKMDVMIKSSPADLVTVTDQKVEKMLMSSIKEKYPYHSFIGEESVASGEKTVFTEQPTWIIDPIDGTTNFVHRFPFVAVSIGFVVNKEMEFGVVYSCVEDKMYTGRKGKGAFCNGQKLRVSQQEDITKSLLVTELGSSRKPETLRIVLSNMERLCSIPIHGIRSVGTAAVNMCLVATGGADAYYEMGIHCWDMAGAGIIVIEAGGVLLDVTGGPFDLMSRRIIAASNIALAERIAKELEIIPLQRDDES
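CHO-M1 cells (CHO stably expressing M1 receptor), compound up to 46 uM final, stimulated with carbachol (50 uM as added) in buffer with 50mM LiCl, pH 7.4, 30 min at 37C. Cytosolic IP1 read by TR-FRET; AC50 from Hill fits.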
ALOX15B inhib = qHTS Assay for Inhibitors of 15-hLO-2 (15-human lipoxygenase 2); Potency, µM (highest dose often 57.1 µM), usual class: inhibitors; Polyunsaturated fatty acid lipoxygenase ALOX15B (Homo sapiens), O15296; hit rate 0.56% among 110,000; purified 15hLO-2, xylenol orange hydroperoxide absorbance; further: nearly all actives have a fitted effect of over 60% in size
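Purified human 15hLO-2 (50 nM final) preincubated with compounds 15 min at room temperature in 25 mM Hepes pH 7.5, 0.01% Triton X-100, then 45 uM arachidonic acid added for 90 min; hydroperoxide detected via ferrous/xylenol orange, 573/405 nm absorbance ratio.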
PNC inhibitor = High Content Assay for Compounds that inhibit the Assembly of the Perinucleolar Compartment. PC3M PTB-GFP, PNC prevalence imaging, 16 h; hits give low values. activity change (PNC), negative = inhibition, % at 10 µM. hit rate 3.1% among 140,000. AID 2417, 2010;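 active means readout at or below -70, meaning at least 70% loss of cells showing the perinucleolar compartment, a nuclear body marking cancer cells; inconclusive means readout between -30 and a set limit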
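Read-out is percentage of cells bearing a perinucleolar compartment, from automated 20x imaging of fixed, Hoechst-stained PC3M PTB-GFP cells. Cells were seeded 4 h, then exposed 16 h to compound (23 nl of library stock) in duplicate plates.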
Each line names hits and unclear results; the compound was inactive in the other large screens. Unless noted, the call rests on the fitted dose curve; in most records, active means well fitted curve in the direction sought with a large enough effect; inconclusive means small, poorly fitted or top-dose-only effect, or another doubt; inactive means no such curve, though single readings can be large; an effect the other way counts as inactive or inconclusive.

COCCn1c(=O)cnc2cnc(Oc3ccccc3)nc21	none (no result: HPGD inh, ALOX12 inhib, IMPase cell inh, PNC inhibitor)
Cn1c(SC/C=C/c2ccccc2)nnc1-c1ccco1	PNC inhibitor -100 (no result: ALOX15B inhib)
CCCN1C(=O)/C(=C\c2ccncc2)SC1=Nc1ccccc1	HPGD inh 32µM, PNC inhibitor inconclusive (no result: IMPase cell inh, ALOX15B inhib)
COc1ccc(NC(=O)/C(=C\c2ccc3c(c2)OCO3)NC(C)=O)cc1	none (no result: ALOX15B inhib)
O=S(=O)(c1ccccc1)n1ccc2cccnc21	none
CCNC(=S)NS(=O)(=O)c1ccc(C)cc1	PNC inhibitor -85 (no result: IMPase Li cell, HPGD inh, ALOX15B inhib)
CCOC(=O)c1c(N)sc(C(=O)N2CCOCC2)c1C	PNC inhibitor -100.0 (no result: ALOX15B inhib)
Cc1csc(NC(=O)c2ccccc2O)n1	HPGD inh inconclusive
CS(=O)(=O)N1CCc2cc(-c3csc(NCC4CCCO4)n3)ccc21 (configuration not stated)	HPGD inh 40µM, PNC inhibitor inconclusive
CCCCCC1CC(CC(=O)Nc2nncs2)C(=O)O1 (configuration not stated)	PNC inhibitor -100.0 (no result: ALOX15B inhib)
Cc1ccc(CC(=O)N2CCC(c3nc4c(nnn4Cc4ccccc4)c(=O)[nH]3)CC2)cc1	HPGD inh inconclusive (no result: ALOX15B inhib)
O=S(=O)(Cc1ccccc1)N1CCCC1	PNC inhibitor -100
CCCNC(=O)C1CCN(c2ccc(S(=O)(=O)N3CCOCC3)cc2Cl)CC1	HPGD inh 16µM, PNC inhibitor inconclusive (no result: ALOX15B inhib)
O=[N+]([O-])c1ccc(Cl)c(CN2CCC(O)CC2)c1	PNC inhibitor -124 (no result: IMPase cell inh, ALOX15B inhib)
Cc1ccc(-c2csc3ncnc(Oc4ccc5c(C)cc(=O)oc5c4)c23)cc1	HPGD inh inconclusive, PNC inhibitor inconclusive (no result: IMPase cell inh, ALOX15B inhib)
O=C(COC(=O)c1ccccc1Br)Nc1cc(S(=O)(=O)N2CCOCC2)ccc1N1CCCC1	none (no result: HPGD inh, ALOX12 inhib, IMPase cell inh, ALOX15B inhib, PNC inhibitor)
c1ccc(-c2ccccn2)nc1	none
COc1ccc(C2C(C(=O)O)CC(=O)N2c2ccc(OC)cc2)cc1 (configuration not stated)	none
CN(C)CCOc1ncnc2c1oc1ccccc12	PNC inhibitor -112
Cc1ccc(NC(=O)CSc2nnc(NC(=O)CN3CCOCC3)s2)cc1	PNC inhibitor -116.6
CCNC(=O)c1c(N)sc2c1CCCCC2	HPGD inh 28.2µM
CC(=O)Nc1cccc(Oc2ncnc3scc(-c4ccc(C)cc4)c23)c1	HPGD inh 28µM, PNC inhibitor -83 (no result: ALOX15B inhib)
O=C(NC(=S)Nc1cccc(NC(=O)c2ccccc2)c1)c1cccc([N+](=O)[O-])c1	none (no result: IMPase cell inh, ALOX15B inhib)
Cc1cc(C)cc(-n2cnc3cc(C(=O)O)ccc32)c1	HPGD inh 16µM
Cc1c(/C=N/NC(=O)c2ccccc2O)c2ccccn2c1C(=O)c1ccc(F)cc1	HPGD inh 28µM (no result: IMPase cell inh, ALOX15B inhib)
Cc1csc(SCC(=O)Nc2nc3ccccc3s2)n1	none
CCCCC1CCC(C(=O)N2CCOCC2)CC1 (configuration not stated)	HPGD inh 15.8µM (no result: IMPase cell inh, ALOX15B inhib)
CCOC(=O)CN(Cc1sccc1C)C(=O)Nc1ccc(OCC)cc1	none (no result: ALOX15B inhib)
O=C(CSc1nc2ccccc2o1)Nc1cc(C(F)(F)F)ccc1N1CCOCC1	none
CSc1cnn(-c2ccccc2)c(=O)c1SC	IMPase Li cell 11µM, IMPase cell inh inconclusive
